Experimental data reported in PubChem BioAssay AID624086 (Broad Institute, 2012).
Calls of active or inactive are those of the source.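 Rule for the calls: active = fitted half-maximal effect concentration at or below the top concentration tested; inactive = the rest.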

test: TCF/LEF luciferase signal increase in HEK293T – cell-based, firefly luciferase, dry powder, orthogonal assay for GSK3b inhibitor project, dose response (AID 624086); conditions: HEK293T TCF/LEF firefly luciferase reporter, 24 h; series mostly up to 26 µM

outcome, inactive:
Cc1[nH]nc2c1C(c1ccc(Br)cn1)C1=C(CC(C)(C)CC1=O)N2 (stereo unspecified)
COc1ccc(-c2nn(-c3ccccc3)cc2CO)cc1
CC1(C)CC(=O)C2=C(C1)Nc1n[nH]c(C(F)(F)F)c1C2c1ccc(F)cc1C(F)(F)F (stereo unspecified)
COc1cccc(C2C3=C(CC(C)(C)CC3=O)Nc3n[nH]c(C)c32)c1 (stereo unspecified)
CC(C)COc1ccc(-c2nn(-c3ccccc3)cc2/C=N/O)cc1
COc1ccccc1C1C2=C(CC(C)(C)CC2=O)Nc2n[nH]c(C(C)(C)C)c21 (stereo unspecified)
O/N=C/c1cn(-c2ccccc2)nc1-c1ccccc1
O/N=C/c1cn(-c2ccccc2)nc1-c1ccc(F)cc1
Cc1[nH]nc2nc3c(cc12)C(=O)CC(C)(C)C3
CN(C)Cc1cn(-c2ccccc2)nc1-c1ccccc1
COc1ccccc1C1C2=C(CC(C)(C)CC2=O)Nc2n[nH]c(C(C)C)c21 (stereo unspecified)
COc1cccc(-c2nn(-c3ccccc3)cc2/C=N/O)c1
CC1(C)CC(=O)/C(=C\c2ccccc2C(F)(F)F)C(=Nc2cc(C(F)(F)F)[nH]n2)C1
O/N=C/c1cn(-c2ccccc2)nc1-c1ccc(Cl)cc1
COc1ccccc1[C@H]1C2=C(CC(C)(C)CC2=O)Nc2n[nH]c(C(F)(F)F)c21
Cc1[nH]nc2c1C(c1cccc(F)c1)C1=C(CC(C)(C)CC1=O)N2 (stereo unspecified)
COc1ccccc1/C=C1\C(=O)CC(C)(C)CC1=Nc1cc(C(F)(F)F)[nH]n1
Cc1[nH]nc2c1C(C)(c1ccccc1)C1=C(CC(C)(C)CC1=O)N2 (stereo unspecified)
Cc1[nH]nc2c1[C@@H](c1cccs1)C1=C(CC(C)(C)CC1=O)N2
Cc1[nH]nc2c1C(c1ccsc1)C1=C(CC(C)(C)CC1=O)N2 (stereo unspecified)
COc1ccccc1-c1c2c(nc3n[nH]c(C)c13)CCC2=O
COc1ccc(C2C3=C(CC(C)(C)CC3=O)Nc3n[nH]c(C)c32)cc1 (stereo unspecified)
COc1ccc(-c2nn(-c3ccccc3)cc2C(=O)O)cc1
Cc1ccc(-c2nn(-c3ccccc3)cc2/C=N/O)cc1
Cc1[nH]nc2c1C(C1CCCCC1)C1=C(CC(C)(C)CC1=O)N2 (stereo unspecified)
CC1(C)CC(=O)/C(=C\c2cccc(F)c2C(F)(F)F)C(=Nc2cc(C(F)(F)F)[nH]n2)C1
COc1ccccc1C1C2=C(CCC(C)(C)C2=O)Nc2n[nH]c(C)c21 (stereo unspecified)
Cc1[nH]nc2c1C(c1ccccn1)C1=C(CC(C)(C)CC1=O)N2 (stereo unspecified)
Cc1ccc(C2C3=C(CC(C)(C)CC3=O)Nc3n[nH]c(C)c32)cc1 (stereo unspecified)
COc1ccc(-c2nn(-c3ccccc3)cc2C(=O)N(C)C)cc1
Cc1[nH]nc2nc3c(c(-c4cccs4)c12)C(=O)CC(C)(C)C3
